Results published in PMC4336329 (PLoS ONE, 2015).
The whole screen tested about 310,000 compounds, of which about 14,000 (4.5%) showed an effect of 50% or more. The effect is printed as a negative number. Many of the other results were omitted from the sample, so strong results are more common in it than they were.

Molecular target: human ether-à-go-go-related gene (hERG) potassium channel (human, UniProt Q12809)
Assay: primary screen, population patch clamp on CHO cells stably expressing hERG; higher = less effect of the substance
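Also: peak tail current of the secondary pulse compared with the same well before compound.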

human ether-à-go-go-related gene (hERG) potassium channel, sequence (Q12809 whole entry, looked up): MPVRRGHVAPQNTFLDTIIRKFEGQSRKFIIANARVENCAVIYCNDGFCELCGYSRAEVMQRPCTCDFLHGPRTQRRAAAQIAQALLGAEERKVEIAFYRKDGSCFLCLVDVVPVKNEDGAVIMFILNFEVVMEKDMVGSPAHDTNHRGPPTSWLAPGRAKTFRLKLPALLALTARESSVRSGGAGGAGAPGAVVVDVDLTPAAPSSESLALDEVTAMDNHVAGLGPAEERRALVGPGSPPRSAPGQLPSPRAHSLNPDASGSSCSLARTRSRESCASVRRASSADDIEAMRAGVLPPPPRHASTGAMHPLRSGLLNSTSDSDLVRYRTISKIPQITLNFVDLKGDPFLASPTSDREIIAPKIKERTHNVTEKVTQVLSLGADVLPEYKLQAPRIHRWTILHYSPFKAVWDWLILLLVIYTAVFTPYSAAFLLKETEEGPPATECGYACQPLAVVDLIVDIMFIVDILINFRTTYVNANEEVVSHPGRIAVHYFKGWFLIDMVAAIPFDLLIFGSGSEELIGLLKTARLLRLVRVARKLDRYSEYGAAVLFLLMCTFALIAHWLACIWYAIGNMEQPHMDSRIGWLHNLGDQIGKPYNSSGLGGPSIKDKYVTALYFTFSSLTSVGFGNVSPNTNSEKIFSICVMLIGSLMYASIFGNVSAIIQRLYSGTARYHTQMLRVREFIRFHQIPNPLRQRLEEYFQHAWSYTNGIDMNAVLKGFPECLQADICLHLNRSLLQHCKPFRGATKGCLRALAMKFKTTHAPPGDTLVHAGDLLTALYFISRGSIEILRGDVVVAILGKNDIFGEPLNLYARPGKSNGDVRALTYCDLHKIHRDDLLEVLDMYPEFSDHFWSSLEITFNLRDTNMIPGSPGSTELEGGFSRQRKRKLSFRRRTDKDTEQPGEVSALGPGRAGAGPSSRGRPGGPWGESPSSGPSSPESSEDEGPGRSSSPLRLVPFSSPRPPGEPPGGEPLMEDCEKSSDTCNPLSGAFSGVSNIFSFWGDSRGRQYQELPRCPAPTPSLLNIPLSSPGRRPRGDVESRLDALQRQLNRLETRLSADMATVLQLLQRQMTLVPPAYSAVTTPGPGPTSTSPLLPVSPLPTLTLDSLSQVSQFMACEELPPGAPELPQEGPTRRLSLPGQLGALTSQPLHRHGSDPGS

Row | SMILES | hERG current change (%, negative = inhibition) at 10uM
1 | O=S(=O)(c1ccccc1)C(/C=N\O)/C=C/c1ccccc1 (stereo not drawn) | 4.57%
2 | CCOc1ccccc1N(CC(=O)NC(C)(C)C)C(=O)Cn1nnc(-c2ccc(C)o2)n1 | -16%
3 | COc1cc(CNC2CCCC2)cc(Cl)c1OCc1ccccc1Cl.Cl | -30%
4 | Clc1ccc(SCCCCn2ccnc2)cc1 | -53%
5 | Cc1noc(C(=O)N2CCN(c3ccccc3)CC2)c1Cl | 6.13%
6 | COc1ccc(OC)c(/C=N/NC(=O)CCN2CCN(C(c3ccccc3)c3ccccc3)CC2)c1 | -2.39%
7 | O=C(/C=C/c1ccc([N+](=O)[O-])cc1)c1cccs1 | -23.4%
8 | Cc1csc(N2CCCC2c2nc3cc(Cl)c(N4CCCCC4)cc3n2CCOCCO)n1 (stereo not drawn) | -47.3%
9 | C=CCn1c(SCC(=O)Nc2cc(C)on2)nc2sc3c(c2c1=O)CCCC3 | -4%
10 | O=C(c1cccs1)N1CCN(c2ncc(C(F)(F)F)cc2Cl)CC1 | -65%
11 | CCCCN(C)C(=O)c1nc2ccccn2c1CNCCCn1ncc2ccccc21 | -55%
12 | CN(C(=O)c1cc([N+](=O)[O-])ccc1N1CCCC1)C1CCCCC1 | 1.07%
13 | CN(C)C(/C=C/Nc1ccc(F)cc1)=C(C#N)C#N | -8.47%
14 | Cc1ccc(S(=O)(=O)NCCS(=O)(=O)N2CCN(c3ccccc3)CC2)cc1 | -1.5%
15 | C=C(C)CSc1nnc([C@H](CCSC)NC(=O)OC(C)(C)C)o1 | -14.3%
16 | COc1ccc(CNC(=O)c2cc(-c3ccccc3O)n[nH]2)cc1 | 5.51%
17 | CN(C)c1ccc(/C=C2\NC(=S)N(Cc3ccccc3)C2=O)cc1 | -0.668%
18 | CN(C)S(=O)(=O)N1CCCC(C(=O)c2ccc(-c3ccccc3)c(F)c2)C1 (stereo not drawn) | 7.39%
19 | CCC1CCCCN1CCn1c(=S)[nH]c2cc(OC)c(OC)cc2c1=O (stereo not drawn) | -25.4%
20 | NC(=NC(=O)c1ccc(OCC(F)(F)F)nc1)c1ccc(Cl)cc1 | 17.9%

Row | SMILES | hERG current change (%, negative = inhibition) at 10uM
21 | O=C(CSC1=NS(=O)(=O)c2ccccc2N1)c1ccccc1 | -8.85%
22 | CCOc1cc(/C=C(\C#N)C(=O)NCC2CCCO2)ccc1O (stereo not drawn) | -3.03%
23 | c1cncc(N=c2scc(-c3cccc4ccccc34)n2CCCn2ccnc2)c1 | -56.5%
24 | Cc1ccc(OCC(O)Cn2c(=N)n(CCN3CCCCC3)c3ccccc32)cc1.Cl (stereo not drawn) | -72.9%
25 | CCOc1cc(C=C2C(=O)NC(=O)NC2=O)ccc1OCC(=O)N1CCOCC1 | 7.28%
26 | O=S(=O)(NCCCc1ccccc1)c1ccccc1 | 10.3%
27 | CC(O)CNCCNCc1c(OCc2ccccc2)ccc2ccccc12.Cl (stereo not drawn) | -34.6%
28 | CCOC(=O)c1ccc(N2CN(CCc3ccccc3)CNC2=S)cc1 | 6.21%
29 | O=C1CCCCC1C(Nc1ccc(Br)cc1)c1ccccc1 (stereo not drawn) | 4.34%
30 | CC(=O)N1CCN(Cc2ccc(Br)s2)CC1 | -2.46%
31 | CC1Cc2ccccc2N1S(=O)(=O)c1cccc(C(=O)Nc2cccnc2)c1 (stereo not drawn) | -60.2%
32 | O=C(O)/C(=C\c1cn(-c2ccccc2)nc1-c1cccnc1)NC(=O)c1ccccc1 | 7.21%
33 | COc1ccc(CN2CCOCC2)cc1 | 10.7%
34 | CC(C)(C)c1cc(CP(=O)(c2ccccc2)c2ccccc2)cc(C(C)(C)C)c1O | 14.7%
35 | Br.Cc1ccc(Cn2c(=N)n(CC(=O)c3ccc([N+](=O)[O-])cc3)c3ccccc32)cc1 | -4.3%
36 | CCOc1ccc2[nH]c(=O)c(C(c3nnnn3C3CCCCC3)N3CCN(CC)CC3)cc2c1 (stereo not drawn) | -40.3%
37 | Cc1ccc(C)c(N2CCN(CCCNC(=O)Cn3cccc3C(=O)c3ccccc3C)CC2)c1 | -74%
38 | OCCC1CN(Cc2cccc3c2OCO3)CCN1Cc1ccccc1 (stereo not drawn) | -3.38%
39 | COc1ccc(NC(=O)CCOc2ccccc2)c(OC)c1 | 1.87%
40 | CCC(C(=O)NC1CCCCC1)N(C(=O)c1snc(C(N)=O)c1N)c1ccc(OC)cc1OC (stereo not drawn) | -69.3%

Row | SMILES | hERG current change (%, negative = inhibition) at 10uM
41 | FC(F)(F)c1cc(Oc2ccc(Cl)cc2)ncc1-c1nnc(-c2ccc(Cl)cc2)o1 | 5.81%
42 | COc1ccc(NC(=S)NCc2ccco2)c(OC)c1 | -2.08%
43 | CCOC(=O)c1ccc(NC(=O)CCc2nc(-c3ccc(C)cc3)no2)cc1 | 5.14%
44 | CCOC(=O)N1CCN(CCC(=O)Nc2ccc(C)cc2)CC1 | 4.65%
45 | O=C(OCC(=O)c1ccc(Cl)s1)c1ccc(CO)cc1 | -2.65%
46 | Cl.c1ccc(CCCN2CCN(CCOC(c3ccccc3)c3ccccc3)CC2)cc1 | -71.8%
47 | COc1cccc(NC(=O)c2ccc(-c3ccccc3[N+](=O)[O-])o2)c1 | -46.1%
48 | CCOc1cccc2cc(C(=O)N3CCOCC3)c(=O)oc12 | 14.6%
49 | Cn1c(=O)[nH]c2ccc([N+](=O)[O-])nc21 | 9.62%
50 | CC1CCCN(CC(=O)Nc2ccc(S(=O)(=O)N3CCCCCC3)cc2)C1 (stereo not drawn) | -66.8%
51 | CCCc1nn(C)c2c1C(c1ccncc1)C(C#N)=C(N)O2 (stereo not drawn) | 15.4%
52 | N#CC1(NC(=O)CN2C(=O)NC3(CCCCCC3)C2=O)CCCCC1 | -0.951%
53 | O=C(NCCc1c[nH]c2ccccc12)/C(=C/c1cccnc1)NC(=O)c1ccccc1 | -14.3%
54 | CCOC(=O)c1cnc2ccccc2c1NCc1ccco1 | -56.9%
55 | Cc1oc(-c2cccc(Cl)c2)nc1CN1CCCC(C(=O)NCCCN2CCOCC2)C1 (stereo not drawn) | -28.1%
56 | COC(=O)C1=C(c2ccc(S(C)(=O)=O)cc2)C[C@@H]2CC[C@H]1N2C(=O)NCc1ccccc1 | -29.6%
57 | C=C(c1ccccc1)P(=O)(O)O | 17.8%
58 | CCn1cc(C(=O)O)c(=O)c2cc3c(cc21)OCO3 | 20.5%
59 | O=C(CSc1nnc(Cc2cccs2)n1-c1ccccc1)NC1CCCCC1 | -62.5%
60 | COc1ccccc1-c1cc2nc(C)c(CCC(=O)NCc3ccc(F)cc3)c(C)n2n1 | -49.7%
